Experimental data from PubChem BioAssay (Tox21).
Results filed as inconclusive are left out. Calls of active or inactive are those of the source. Unless noted, calls follow the shape of the dose curve; as a rule, active = well fitted curve in the direction sought with a large enough effect in the repeat runs; inconclusive = weak or mixed curves; inactive = no such curve, though single readings can be large; an effect the other way counts as inactive or inconclusive.

Experiments:
[1] = target: Luciferin 4-monooxygenase (Photinus pyralis) (UniProt P08659); test: qHTS assay to identify small molecule inhibitors of firefly luciferase (AID 1224835); also: nearly all actives have a fitted effect of over 25% in size; also: potency is read from the fitted curve at half-maximal effect; as to activity change, negative = inhibition: series mostly up to about 120 µM
Outline: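 Biochemical qHTS: compounds run as interplate titrations against purified firefly enzyme, with D-luciferin and ATP each at its KM concentration. Light output recorded by CCD imaging.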

[2] = qHTS assay to identify small molecule agonists of the constitutive androstane receptor (CAR) signaling pathway - cell viability counter screen (AID 1224836); also: nearly all actives have a fitted effect of over 45% in size; also: potency is read from the fitted curve at half-maximal effect; as to viability change, negative = cytotoxic: series mostly up to about 92 µM
Outline: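 Using CellTiter-Fluor, viability of HepG2 cells harbouring hCAR and CYP2B6-2.2kb was measured following 23 h incubation with a 15-concentration compound series plus PK11195 (0.75 uM final).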

[3] = qHTS assay to identify small molecule antagonists of the constitutive androstane receptor (CAR) signaling pathway - cell viability counter screen (AID 1224837); also: nearly all actives have a fitted effect of over 45% in size; also: potency is read from the fitted curve at half-maximal effect; as to activity change, negative = cytotoxicity: series mostly up to about 92 µM
Outline: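 CITCO at 50 nM final was added alongside compounds (15 concentrations) to double-stable hCAR/CYP2B6-2.2kb HepG2 cells. Following 23 hr at 37 C, cell viability was quantified by CellTiter-Fluor fluorescence intensity.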

[4] = target: Nuclear receptor subfamily 1 group I member 3 (Homo sapiens) (UniProt Q14994); test: qHTS assay to identify small molecule agonists of the constitutive androstane receptor (CAR) signaling pathway (AID 1224839); also: nearly all actives have a fitted effect of over 15% in size; also: potency is read from the fitted curve at half-maximal effect; as to activation: series mostly up to about 92 µM
Outline: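 Double-stable HepG2 cells (hCAR, CYP2B6-2.2kb) seeded 4 h before compound addition. Exposure 24 h with 0.75 uM PK11195 final. Luciferase detected by ONE-Glo.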

[5] = qHTS assay to identify small molecule antagonists of the estrogen related receptor signaling pathway with the pleiotropic PPARgamma coactivator (PGC) from Tox21 10K library - cell viability counter screen (AID 1224840; active = well fitted cell-killing curve with a large enough effect in the repeat runs, not every such curve was filed as active; also: nearly all actives have a fitted effect of over 40% in size; also: potency is read from the fitted curve at half-maximal effect)
Outline: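 Readout: fluorescence intensity from CellTiter-Fluor after 30 min at 37 C/5% CO2. Preceded by 17.5 h treatment of PGC/ERR cells with DMSO-dissolved compounds, added 6 h post-seeding.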

[6] = qHTS assay to identify small molecule antagonists of the estrogen related receptor signaling pathway with the pleiotropic PPARgamma coactivator (PGC) from Tox21 10K library (AID 1224841; call rule not given here; also: actives are mostly falling curves and most rising ones were filed inactive; nearly all actives have a fitted effect of over 50% in size; also: potency is read from the fitted curve at half-maximal effect)
Outline: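 One-Glo luminescence, measured after half an hour at room temperature, quantified reporter output of PGC/ERR cells. These had been plated at 2,000 per well, incubated 6 h, dosed with compounds in DMSO, then kept 18 h at 37 C.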

[7] = qHTS assay to identify small molecule agonists of the estrogen related receptor signaling pathway with the pleiotropic PPARgamma coactivator (PGC) from Tox21 10K library (AID 1224842); also: nearly all actives have a fitted effect of over 15% in size
Outline: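 PGC/ERR reporter cell line, 2,000 cells per well, incubated 6 h at 37 C before 23 nL compound in DMSO was added. After 18 h at 37 C, One-Glo luminescence read following 30 min at room temperature.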

[8] = target: Thyrotropin receptor (Homo sapiens) (UniProt P16473); test: qHTS assay to identify small molecule agonists of the thyroid stimulating hormone receptor (TSHR) signaling pathway (AID 1224843; calls by dose curve; also: nearly all actives have a fitted effect of over 45% in size; also: potency is read from the fitted curve at half-maximal effect)
Outline: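 HEK293/TSHR, 800 cells/well; cpd 30 min RT; add cAMP-d2 + anti-cAMP-cryptate, 1 h RT; fluorescence read on plate reader. 15-pt titration, n=3.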

[9] = qHTS assay to identify small molecule agonists of the hypoxia (HIF-1) signaling pathway - cell viability counter screen (AID 1224844; calls by dose curve; also: nearly all actives have a fitted effect of over 50% in size; also: potency is read from the fitted curve at half-maximal effect)
Outline: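 In this counter screen, HRE-bla ME-180 cell viability after 17 hrs of compound exposure at 37C was read by CellTiter-Glo luminescence, multiplexed with the beta-lactamase reporter measurement.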

[10] = qHTS assay to identify small molecule agonists of the hypoxia (HIF-1) signaling pathway (AID 1224846; active = well fitted activation curve with a large enough effect in the signal ratio in the repeat runs, not every such curve was filed as active; the % refers to the signal ratio)
Outline: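 ME-180 HRE-bla reporter cells; compounds in DMSO, 17 h at 37C; read-out beta-lactamase via CCF4-AM FRET.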

[11] = qHTS assay to identify small molecule agonists of H2AX - cell viability counter screen (AID 1224847; calls by dose curve; also: nearly all actives have a fitted effect of over 30% in size; also: potency is read from the fitted curve at half-maximal effect; as to activity change, negative = cytotoxicity: top concentration of the series differs between compounds)
Outline: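 Quantitative HTS viability measurement: CHO-K1 wild-type cells in serum (10% FBS) medium, short 3 hr drug exposure at 37C with 0.76% DMSO, CellTiter-Glo luminescent detection.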

[12] = target: Nuclear receptor subfamily 1 group I member 3 (Homo sapiens) (UniProt Q14994); test: qHTS assay to identify small molecule antagonists of the constitutive androstane receptor (CAR) signaling pathway (AID 1224838); also: nearly all actives have a fitted effect of over 40% in size; also: potency is read from the fitted curve at half-maximal effect
Outline: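 Inhibition of CITCO-driven (50 nM final) CYP2B6 reporter expression is measured in HepG2 cells stably carrying hCAR. Fifteen compound concentrations are applied for 24 h at 37 C, followed by luciferase luminescence.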

[13] = qHTS assay to identify small molecule agonists of H2AX (AID 1224845; active = well fitted activation curve with a large enough effect in the signal ratio in the repeat runs, not every such curve was filed as active; the % refers to the signal ratio; also: potency is read from the fitted curve at half-maximal effect)
Outline: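 Wild-type CHO-K1 cells, plated overnight, exposed 3hr at 37C to 15 concentrations (0.76% DMSO final). Lysed, then HTRF anti-pH2AX (S139) cryptate and anti-H2AX-d2 antibodies, 24 hr room temperature; 665/620 nm emission read.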
% is scaled to controls: 0 for no effect and ±100 for the full control effect.

Luciferin 4-monooxygenase (Photinus pyralis), sequence (P08659 whole entry, looked up): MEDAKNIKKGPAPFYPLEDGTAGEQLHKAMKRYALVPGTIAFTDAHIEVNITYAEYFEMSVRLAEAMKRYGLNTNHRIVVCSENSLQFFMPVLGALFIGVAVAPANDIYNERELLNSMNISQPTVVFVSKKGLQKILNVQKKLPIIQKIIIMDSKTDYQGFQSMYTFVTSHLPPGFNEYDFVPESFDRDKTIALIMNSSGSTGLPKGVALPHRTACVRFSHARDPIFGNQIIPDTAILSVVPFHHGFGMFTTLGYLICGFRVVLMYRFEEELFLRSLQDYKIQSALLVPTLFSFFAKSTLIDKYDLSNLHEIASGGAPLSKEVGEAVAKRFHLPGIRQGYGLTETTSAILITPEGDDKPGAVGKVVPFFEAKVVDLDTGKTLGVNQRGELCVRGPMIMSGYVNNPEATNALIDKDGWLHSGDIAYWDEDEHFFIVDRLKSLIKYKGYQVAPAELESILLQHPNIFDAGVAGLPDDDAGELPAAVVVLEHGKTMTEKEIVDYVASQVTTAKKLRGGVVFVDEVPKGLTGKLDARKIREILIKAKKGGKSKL
Nuclear receptor subfamily 1 group I member 3 (Homo sapiens), sequence (Q14994 whole entry, looked up): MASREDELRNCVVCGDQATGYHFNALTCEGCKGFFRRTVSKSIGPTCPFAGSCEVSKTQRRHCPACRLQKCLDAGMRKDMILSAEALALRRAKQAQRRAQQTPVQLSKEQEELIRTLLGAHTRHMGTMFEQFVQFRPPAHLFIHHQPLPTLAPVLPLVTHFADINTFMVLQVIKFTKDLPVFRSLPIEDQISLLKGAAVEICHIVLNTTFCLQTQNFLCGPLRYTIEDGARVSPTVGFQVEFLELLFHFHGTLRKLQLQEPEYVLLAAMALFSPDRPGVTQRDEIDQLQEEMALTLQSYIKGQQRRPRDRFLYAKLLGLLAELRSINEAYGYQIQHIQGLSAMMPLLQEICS
Thyrotropin receptor (Homo sapiens), sequence (P16473 whole entry, looked up): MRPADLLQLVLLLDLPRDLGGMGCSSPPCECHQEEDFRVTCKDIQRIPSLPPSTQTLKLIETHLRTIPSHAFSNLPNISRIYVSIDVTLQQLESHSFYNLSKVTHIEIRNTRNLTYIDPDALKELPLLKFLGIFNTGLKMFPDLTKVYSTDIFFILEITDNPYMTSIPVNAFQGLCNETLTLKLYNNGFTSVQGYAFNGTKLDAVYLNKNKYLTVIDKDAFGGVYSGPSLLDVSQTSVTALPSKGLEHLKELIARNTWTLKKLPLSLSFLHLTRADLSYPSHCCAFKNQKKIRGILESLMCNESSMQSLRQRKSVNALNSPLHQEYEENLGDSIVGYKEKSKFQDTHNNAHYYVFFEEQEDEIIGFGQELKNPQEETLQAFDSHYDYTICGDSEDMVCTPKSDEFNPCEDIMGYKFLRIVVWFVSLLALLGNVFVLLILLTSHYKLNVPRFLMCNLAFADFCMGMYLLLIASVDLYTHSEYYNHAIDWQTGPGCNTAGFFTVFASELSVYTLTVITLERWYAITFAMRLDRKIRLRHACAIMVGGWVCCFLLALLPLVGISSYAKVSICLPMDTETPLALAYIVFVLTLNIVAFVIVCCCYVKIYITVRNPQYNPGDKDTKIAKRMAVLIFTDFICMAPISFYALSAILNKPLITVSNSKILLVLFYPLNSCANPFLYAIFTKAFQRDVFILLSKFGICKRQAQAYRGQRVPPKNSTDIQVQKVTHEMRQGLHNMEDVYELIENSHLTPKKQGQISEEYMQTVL

CCCCCCCCSCc1cc(C)c(O)c(CSCCCCCCCC)c1
inactive: Potency [1] | Potency [2] | Potency [3] | Potency [4] | Potency [5] | Potency [6] | Potency [7] | Potency [8] | Potency [9] | Potency [10] | Potency [11]

CCCCCCCCCCCCCCCCC(C(=O)O)C(O)(CC(=O)O)C(=O)O (stereo not drawn)
inactive: Potency [1] | Potency [2] | Potency [3] | Potency [12] | Potency [4] | Potency [5] | Potency [6] | Potency [7] | Potency [8] | Potency [13]

CC(Cc1ccc(O)c(O)c1)C(C)Cc1ccc(O)c(O)c1 (stereo not drawn)
active: Potency [1] 71 µM
inactive: Potency [2] | Potency [3] | Potency [12] | Potency [7] | Potency [8] | Potency [9]

C/C=C/C(=O)C1=C(C)C=CCC1(C)C
inactive: Potency [1] | Potency [2] | Potency [3] | Potency [12] | Potency [4] | Potency [5] | Potency [6] | Potency [7] | Potency [8] | Potency [9] | Potency [13] | Potency [10]

C=COCCCC
inactive: Potency [1] | Potency [2] | Potency [3] | Potency [12] | Potency [4] | Potency [5] | Potency [8] | Potency [9] | Potency [13]

C=CCc1cc(S(=O)(=O)c2ccc(O)c(CC=C)c2)ccc1O
inactive: Potency [1] | Potency [2] | Potency [3] | Potency [4] | Potency [5] | Potency [7] | Potency [8] | Potency [9]

Nc1c(Br)cc([N+](=O)[O-])cc1Br
active: Potency [6] 54.5 µM
inactive: Potency [1] | Potency [2] | Potency [3] | Potency [12] | Potency [4] | Potency [5] | Potency [7] | Potency [9] | Potency [13] | Potency [10] | Potency [11]

O=C1CCCCCCCCCCCCCC1
active: Potency [4] 30.6 µM
inactive: Potency [1] | Potency [2] | Potency [3] | Potency [12] | Potency [5] | Potency [6] | Potency [7] | Potency [8]

CCCCCCCCCCCCN1CCCC1=O
active: Potency [1] 44.8 µM | Potency [4] 54.5 µM
inactive: Potency [2] | Potency [3] | Potency [5] | Potency [6] | Potency [7] | Potency [13]

CC(C)(C)c1ccc(OC2CCCCC2O)cc1 (stereo not drawn)
active: Potency [1] 31.7 µM | Potency [4] 27.3 µM | Potency [11] 71.3 µM
inactive: Potency [2] | Potency [3] | Potency [12] | Potency [5] | Potency [8] | Potency [9] | Potency [13]

CCCCCCCCCCCCS(=O)(=O)Cl
inactive: activity change, negative = inhibition [1] -13.9% [at 23.6 µM] | viability change, negative = cytotoxic [2] 14.3% [at 19 µM] | activity change, negative = cytotoxicity [3] -7.2% [at 19 µM] | activation [4] -0.0973% [at 19 µM] | viability change, negative = cytotoxic [5] 3.05% [at 19 µM] | activation [8] -1.12% [at 19 µM] | activity change, negative = cytotoxicity [9] -3.11% [at 15.8 µM]

C=C1C(CCl)(CCl)C2(Cl)C(Cl)C(Cl)C1(Cl)C2(Cl)Cl (stereo not drawn)
inactive: Potency [1] | Potency [2] | Potency [3] | Potency [12] | Potency [7]
active: Potency [4] 8.53 µM | Potency [5] 53.8 µM | Potency [6] 60.4 µM | Potency [8] 17 µM | Potency [9] 24.3 µM | Potency [13] 99.6 µM | Potency [11] 99.6 µM

CC(=O)N(C)C
inactive: Potency [1]

O[Si](c1ccccc1)(c1ccccc1)c1ccccc1
inactive: Potency [1] | Potency [2] | Potency [3] | Potency [12] | Potency [7] | Potency [9]
active: Potency [4] 30.6 µM | Potency [6] 68.6 µM | Potency [8] 48.6 µM

Cc1cc(Br)ccc1NC(=O)CCl
active: Potency [2] 48.6 µM | Potency [3] 54.5 µM | Potency [12] 68.6 µM | Potency [5] 15.4 µM | Potency [6] 6.11 µM | Potency [9] 21.9 µM
inactive: Potency [1] | Potency [4] | Potency [7] | Potency [8] | Potency [11]

CC(C)(C)C1=CC(=O)C(C(C)(C)C)=CC1=O
active: Potency [4] 21.1 µM | Potency [8] 9.44 µM
inactive: Potency [1] | Potency [2] | Potency [3] | Potency [12] | Potency [5] | Potency [6] | Potency [7] | Potency [10]

Nc1ccc(Oc2cccc(Oc3ccc(N)cc3)c2)cc1
active: Potency [1] 35.6 µM | Potency [6] 8.63 µM | Potency [13] 113 µM
inactive: Potency [2] | Potency [3] | Potency [4] | Potency [5] | Potency [7] | Potency [8] | Potency [9]

CCOC(=O)[C@H](O)[C@@H](O)C(=O)OCC
inactive: Potency [1] | Potency [2] | Potency [3] | Potency [12] | Potency [4] | Potency [5] | Potency [9] | Potency [13] | Potency [10] | Potency [11]

CCCCCN=C(N)N/N=C/c1c[nH]c2ccc(OC)cc12
active: Potency [2] 21.1 µM | Potency [3] 18.8 µM | Potency [12] 16.8 µM | Potency [5] 21.1 µM | Potency [11] 49.2 µM
inactive: Potency [1] | Potency [4] | Potency [7]

COc1ccc(OC)c(N=Nc2c(O)ccc3ccccc23)c1
active: Potency [1] 6.33 µM | Potency [2] 30.6 µM | Potency [3] 24.3 µM | Potency [4] 12.2 µM | Potency [9] 38.9 µM | Potency [11] 40.1 µM
inactive: Potency [12] | Potency [8] | Potency [13]

Oc1ccc(C2(c3ccc(O)c(C4CCCCC4)c3)CCCCC2)cc1C1CCCCC1
inactive: Potency [1] | Potency [4] | Potency [7]
active: Potency [2] 48.6 µM | Potency [3] 27.3 µM | Potency [12] 27.3 µM | Potency [5] 61.1 µM | Potency [6] 54.5 µM | Potency [8] 6.86 µM | Potency [9] 12.3 µM | Potency [13] 22.5 µM

Nc1ccc(N)c([N+](=O)[O-])c1
active: Potency [1] 35.6 µM

Oc1ccc(Cl)cc1C1CCCC1
active: Potency [11] 56.6 µM
inactive: Potency [1] | Potency [2] | Potency [3] | Potency [12] | Potency [5] | Potency [6] | Potency [7]
